Reference: the supplement of paper PMC10849652
Of roughly 7,900 targets only a part is listed; those with a hit were picked by preference. About 0.6% of all pairs of compound and target were hits. Unmarked numbers belong to inactive results.

Tests used:
Test in all cases: log2 fold change, soluble protein after heating vs DMSO (PISA); higher = thermal stabilisation; K562 cells, 10 uM, 30 min; active = over 0.2 and 3.5 SD of the protein, either way, in both replicates (recomputed)
[1] = compound: CS(=O)(=O)c1ccc(-c2cnc(N)c(C(=O)Nc3ccccc3)n2)cc1
Outline: (§1)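 K562 cells at 2×10^6 cells/mL were treated with 10 μM compound for 30 min. Aliquots were heated for 3 min across 48°C-58°C, pooled, and extracted in PBS with 0.5% NP-40 at 4°C; soluble protein was the supernatant after 21,000xg for 90 min. Soluble protein was quantified by TMTpro 16plex LC-MS/MS with channel sums equalised, and reported as log2 fold change in thermal stability against DMSO controls, with values from duplicates.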

crizotinib = compound: C[C@@H](Oc1cc(-c2cnn(C3CCNCC3)c2)cnc1N)c1c(Cl)ccc(F)c1Cl [crizotinib]
Outline: as §1

[2] = compound: C[C@@H]1COCCN1C2=NC(=NC(=C2)C3(CC3)S(=O)(=O)C)C4=C5C=CNC5=CC=C4
Outline: as §1

[3] = compound: C[C@H](C1=CC=C(C=C1)C(=O)NC2=C3C=CNC3=NC=C2)N
Outline: as §1

duvelisib = compound: C[C@H](Nc1ncnc2nc[nH]c12)c1cc2cccc(Cl)c2c(=O)n1-c1ccccc1 [duvelisib]
Outline: as §1

gandotinib = compound: Cc1cc(Nc2cc(CN3CCOCC3)c3nc(C)c(Cc4ccc(Cl)cc4F)n3n2)n[nH]1 [gandotinib]
Outline: as §1

tozasertib = compound: Cc1cc(Nc2cc(N3CCN(C)CC3)nc(Sc3ccc(NC(=O)C4CC4)cc3)n2)n[nH]1 [tozasertib]
Outline: as §1

[4] = compound: Cc1cc(SCc2sc(-c3ccc(C(F)(F)F)cc3)nc2C)ccc1OCC(=O)O
Outline: as §1

doramapimod = compound: Cc1ccc(-n2nc(C(C)(C)C)cc2NC(=O)Nc2ccc(OCCN3CCOCC3)c3ccccc23)cc1 [doramapimod]
Outline: as §1

ispinesib = compound: Cc1ccc(C(=O)N(CCCN)[C@@H](c2nc3cc(Cl)ccc3c(=O)n2Cc2ccccc2)C(C)C)cc1 [ispinesib]
Outline: as §1

bafetinib = compound: Cc1ccc(NC(=O)c2ccc(CN3CC[C@H](N(C)C)C3)c(C(F)(F)F)c2)cc1Nc1nccc(-c2cncnc2)n1 [bafetinib]
Outline: as §1

[5] = compound: Cc1cccc(CC(=O)N2CCc3c2ccc(-c2cn(C)c4ncnc(N)c24)c3F)n1
Outline: as §1

nilotinib = compound: Cc1cn(-c2cc(NC(=O)c3ccc(C)c(Nc4nccc(-c5cccnc5)n4)c3)cc(C(F)(F)F)c2)cn1 [nilotinib]
Outline: as §1

[6] = compound: Cc1nc(Nc2n[nH]c3c2CN(C(=O)N[C@H](CN(C)C)c2ccccc2)C3(C)C)c2sccc2n1
Outline: as §1

dasatinib = compound: Cc1nc(Nc2ncc(C(=O)Nc3c(C)cccc3Cl)s2)cc(N2CCN(CCO)CC2)n1 [dasatinib]
Outline: as §1

[7] = compound: Cc1ncc(-c2ccnc(Nc3ccc(S(C)(=O)=O)cc3)n2)n1C(C)C
Outline: as §1

[8] = compound: Cn1cc(-c2ccc3c(c2)CCN3C(=O)Cc2cccc(C(F)(F)F)c2)c2c(N)ncnc21
Outline: as §1

[9] = compound: Cn1cc(-c2ccc3nnc(C(F)(F)c4ccc5ncccc5c4)n3n2)cn1
Outline: as §1

tipifarnib = compound: Cn1cncc1[C@@](N)(c1ccc(Cl)cc1)c1ccc2c(c1)c(-c1cccc(Cl)c1)cc(=O)n2C [tipifarnib]
Outline: as §1

mubritinib = compound: FC(F)(F)c1ccc(/C=C/c2nc(COc3ccc(CCCCn4ccnn4)cc3)co2)cc1 [mubritinib]
Outline: as §1

UniProt Q9NRD1, sequence (Q9NRD1 whole entry, looked up): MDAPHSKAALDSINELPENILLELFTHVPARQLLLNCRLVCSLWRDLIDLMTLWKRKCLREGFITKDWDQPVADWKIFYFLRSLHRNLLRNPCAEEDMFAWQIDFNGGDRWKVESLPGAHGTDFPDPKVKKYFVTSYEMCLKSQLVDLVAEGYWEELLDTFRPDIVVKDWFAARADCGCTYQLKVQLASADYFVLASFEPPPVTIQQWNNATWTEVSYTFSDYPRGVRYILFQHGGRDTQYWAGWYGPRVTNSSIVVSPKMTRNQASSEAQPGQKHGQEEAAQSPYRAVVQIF
UniProt P04066, sequence (P04066 whole entry, looked up): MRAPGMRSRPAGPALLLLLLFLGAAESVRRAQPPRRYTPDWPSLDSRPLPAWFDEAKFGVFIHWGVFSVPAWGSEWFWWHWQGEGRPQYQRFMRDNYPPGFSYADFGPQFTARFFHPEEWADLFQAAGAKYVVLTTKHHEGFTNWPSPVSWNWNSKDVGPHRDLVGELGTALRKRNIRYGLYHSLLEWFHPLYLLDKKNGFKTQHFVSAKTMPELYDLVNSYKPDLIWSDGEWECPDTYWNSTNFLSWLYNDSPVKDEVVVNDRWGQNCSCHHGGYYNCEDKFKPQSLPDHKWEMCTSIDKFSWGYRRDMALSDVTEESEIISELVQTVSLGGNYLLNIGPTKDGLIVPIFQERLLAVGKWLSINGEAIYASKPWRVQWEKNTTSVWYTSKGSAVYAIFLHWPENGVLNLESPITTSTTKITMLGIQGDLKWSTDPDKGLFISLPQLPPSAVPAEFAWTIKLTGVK
UniProt P36915, sequence (P36915 whole entry, looked up): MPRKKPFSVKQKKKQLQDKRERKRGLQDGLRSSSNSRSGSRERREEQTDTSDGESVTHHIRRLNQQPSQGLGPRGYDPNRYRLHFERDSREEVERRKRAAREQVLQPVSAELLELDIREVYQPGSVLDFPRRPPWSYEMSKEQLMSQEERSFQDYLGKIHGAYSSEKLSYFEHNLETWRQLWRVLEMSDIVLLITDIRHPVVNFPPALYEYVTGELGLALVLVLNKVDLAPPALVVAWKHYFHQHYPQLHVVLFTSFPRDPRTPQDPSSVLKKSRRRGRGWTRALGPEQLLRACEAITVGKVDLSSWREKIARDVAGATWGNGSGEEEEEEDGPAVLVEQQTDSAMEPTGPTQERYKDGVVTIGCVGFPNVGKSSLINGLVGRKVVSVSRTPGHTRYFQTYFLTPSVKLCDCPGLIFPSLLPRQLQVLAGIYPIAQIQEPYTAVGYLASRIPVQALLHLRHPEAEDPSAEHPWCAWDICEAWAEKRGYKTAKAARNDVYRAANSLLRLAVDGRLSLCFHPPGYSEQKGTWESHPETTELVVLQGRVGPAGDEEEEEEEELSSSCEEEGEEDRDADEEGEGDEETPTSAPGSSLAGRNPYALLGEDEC
UniProt Q9UBN7, sequence (Q9UBN7 whole entry, looked up): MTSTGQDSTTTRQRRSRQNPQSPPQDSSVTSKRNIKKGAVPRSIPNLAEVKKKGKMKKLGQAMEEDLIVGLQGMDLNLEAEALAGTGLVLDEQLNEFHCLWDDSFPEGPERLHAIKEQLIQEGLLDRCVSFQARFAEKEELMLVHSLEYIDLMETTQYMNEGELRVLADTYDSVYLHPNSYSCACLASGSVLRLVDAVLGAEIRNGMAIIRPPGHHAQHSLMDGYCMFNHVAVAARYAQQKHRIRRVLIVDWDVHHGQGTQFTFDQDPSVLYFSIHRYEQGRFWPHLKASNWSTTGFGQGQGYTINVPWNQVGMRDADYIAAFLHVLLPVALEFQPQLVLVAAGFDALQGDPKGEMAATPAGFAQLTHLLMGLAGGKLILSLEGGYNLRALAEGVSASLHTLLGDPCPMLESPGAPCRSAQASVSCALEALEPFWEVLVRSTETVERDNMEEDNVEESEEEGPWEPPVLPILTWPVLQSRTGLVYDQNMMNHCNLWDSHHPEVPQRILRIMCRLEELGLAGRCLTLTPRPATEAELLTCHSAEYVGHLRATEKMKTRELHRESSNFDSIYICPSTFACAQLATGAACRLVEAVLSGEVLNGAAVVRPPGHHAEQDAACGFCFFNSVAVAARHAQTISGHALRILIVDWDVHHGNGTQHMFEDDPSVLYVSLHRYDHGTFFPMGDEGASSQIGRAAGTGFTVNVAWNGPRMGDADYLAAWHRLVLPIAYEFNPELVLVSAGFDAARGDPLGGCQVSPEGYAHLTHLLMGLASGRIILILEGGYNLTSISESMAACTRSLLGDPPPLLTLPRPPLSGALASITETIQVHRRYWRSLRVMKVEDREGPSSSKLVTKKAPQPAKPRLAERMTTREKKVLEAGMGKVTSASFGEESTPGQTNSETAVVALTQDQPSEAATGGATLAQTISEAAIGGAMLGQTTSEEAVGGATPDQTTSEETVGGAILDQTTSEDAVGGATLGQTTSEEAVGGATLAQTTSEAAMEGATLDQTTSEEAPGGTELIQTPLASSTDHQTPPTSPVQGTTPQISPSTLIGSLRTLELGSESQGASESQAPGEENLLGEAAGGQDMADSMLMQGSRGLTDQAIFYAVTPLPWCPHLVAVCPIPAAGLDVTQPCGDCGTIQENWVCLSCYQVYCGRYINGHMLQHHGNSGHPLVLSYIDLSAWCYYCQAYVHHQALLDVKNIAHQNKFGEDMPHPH
UniProt P15586, sequence (P15586 whole entry, looked up): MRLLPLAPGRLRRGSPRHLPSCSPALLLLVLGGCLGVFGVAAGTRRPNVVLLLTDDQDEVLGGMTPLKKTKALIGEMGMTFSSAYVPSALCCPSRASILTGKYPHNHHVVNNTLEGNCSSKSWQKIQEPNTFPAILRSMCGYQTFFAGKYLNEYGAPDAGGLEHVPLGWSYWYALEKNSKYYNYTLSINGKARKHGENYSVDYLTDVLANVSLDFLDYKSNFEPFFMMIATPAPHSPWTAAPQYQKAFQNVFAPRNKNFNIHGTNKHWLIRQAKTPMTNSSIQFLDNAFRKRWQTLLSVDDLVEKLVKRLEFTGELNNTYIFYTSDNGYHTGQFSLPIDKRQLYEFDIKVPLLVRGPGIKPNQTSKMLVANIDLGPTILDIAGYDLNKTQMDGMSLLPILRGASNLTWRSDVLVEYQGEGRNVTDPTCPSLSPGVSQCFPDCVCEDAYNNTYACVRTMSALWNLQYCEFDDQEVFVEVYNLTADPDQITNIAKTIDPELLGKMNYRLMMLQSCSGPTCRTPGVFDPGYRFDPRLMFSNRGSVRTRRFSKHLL
UniProt O75146, sequence (O75146 whole entry, looked up): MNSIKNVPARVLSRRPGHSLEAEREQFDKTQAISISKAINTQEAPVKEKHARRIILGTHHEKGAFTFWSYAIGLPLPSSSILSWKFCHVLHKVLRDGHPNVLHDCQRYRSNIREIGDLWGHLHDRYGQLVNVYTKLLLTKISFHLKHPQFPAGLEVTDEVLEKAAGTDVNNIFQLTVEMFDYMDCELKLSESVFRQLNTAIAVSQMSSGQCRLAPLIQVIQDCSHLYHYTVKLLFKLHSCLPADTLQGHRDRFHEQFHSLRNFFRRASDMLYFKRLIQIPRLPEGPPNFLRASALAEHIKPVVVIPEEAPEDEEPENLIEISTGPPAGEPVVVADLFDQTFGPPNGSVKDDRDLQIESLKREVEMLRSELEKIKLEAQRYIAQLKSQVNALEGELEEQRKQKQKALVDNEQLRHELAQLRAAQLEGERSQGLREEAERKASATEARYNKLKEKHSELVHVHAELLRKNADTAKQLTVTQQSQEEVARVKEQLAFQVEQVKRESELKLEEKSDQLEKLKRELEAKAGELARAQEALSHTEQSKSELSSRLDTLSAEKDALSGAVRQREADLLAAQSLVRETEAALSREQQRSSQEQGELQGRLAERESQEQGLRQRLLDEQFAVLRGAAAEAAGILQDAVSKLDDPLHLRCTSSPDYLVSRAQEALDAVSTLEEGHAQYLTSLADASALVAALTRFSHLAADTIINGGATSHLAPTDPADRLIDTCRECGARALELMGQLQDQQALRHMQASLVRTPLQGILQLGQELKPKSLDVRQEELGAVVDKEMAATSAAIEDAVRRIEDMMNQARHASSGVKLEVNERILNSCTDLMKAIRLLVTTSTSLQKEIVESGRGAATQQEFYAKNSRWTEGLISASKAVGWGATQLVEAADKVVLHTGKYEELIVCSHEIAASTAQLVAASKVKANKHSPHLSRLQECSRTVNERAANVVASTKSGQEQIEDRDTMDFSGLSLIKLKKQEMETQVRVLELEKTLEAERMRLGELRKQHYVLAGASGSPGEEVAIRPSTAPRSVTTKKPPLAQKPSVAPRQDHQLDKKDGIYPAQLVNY
UniProt P31943, sequence (P31943 whole entry, looked up): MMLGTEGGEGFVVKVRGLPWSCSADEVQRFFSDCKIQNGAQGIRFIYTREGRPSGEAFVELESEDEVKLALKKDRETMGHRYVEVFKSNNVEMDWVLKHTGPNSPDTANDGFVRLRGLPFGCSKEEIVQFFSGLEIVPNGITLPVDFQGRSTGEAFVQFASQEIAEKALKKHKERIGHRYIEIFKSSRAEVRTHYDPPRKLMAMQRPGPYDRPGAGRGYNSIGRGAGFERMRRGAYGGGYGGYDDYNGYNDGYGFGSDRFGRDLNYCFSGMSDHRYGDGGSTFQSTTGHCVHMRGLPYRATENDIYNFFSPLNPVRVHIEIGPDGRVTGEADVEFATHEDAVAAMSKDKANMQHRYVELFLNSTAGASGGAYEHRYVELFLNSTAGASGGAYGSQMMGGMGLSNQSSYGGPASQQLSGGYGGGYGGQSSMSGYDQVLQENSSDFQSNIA
UniProt Q9Y680, sequence (Q9Y680 whole entry, looked up): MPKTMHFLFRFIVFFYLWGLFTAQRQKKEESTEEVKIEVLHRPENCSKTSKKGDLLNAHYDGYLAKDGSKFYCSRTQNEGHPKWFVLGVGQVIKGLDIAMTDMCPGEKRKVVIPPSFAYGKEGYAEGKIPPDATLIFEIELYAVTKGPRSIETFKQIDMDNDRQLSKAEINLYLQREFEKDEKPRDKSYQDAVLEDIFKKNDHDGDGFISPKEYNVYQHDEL
UniProt P63218, sequence (P63218 whole entry, looked up): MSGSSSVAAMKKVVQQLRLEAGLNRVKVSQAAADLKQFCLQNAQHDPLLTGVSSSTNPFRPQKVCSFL

Row | Target | log2 fold change [1] | log2 fold change (crizotinib) | log2 fold change [2] | log2 fold change [3] | log2 fold change (duvelisib) | log2 fold change (gandotinib) | log2 fold change (tozasertib) | log2 fold change [4] | log2 fold change (doramapimod) | log2 fold change (ispinesib) | log2 fold change (bafetinib) | log2 fold change [5] | log2 fold change (nilotinib) | log2 fold change [6] | log2 fold change (dasatinib) | log2 fold change [7] | log2 fold change [8] | log2 fold change [9] | log2 fold change (tipifarnib) | log2 fold change (mubritinib)
1 | GLCCI1 (UniProt Q86VQ1) | -0.008 | 0.045 | 0.024 | 0.026 | 0.023 | 0.079 | 0.009 | 0.044 | -0.032 | 0.239 | -0.074 | 0.037 | 0.073 | -0.103 | -0.066 | -0.094 | 0.03 | -0.175 | 0.075 | 0.011
2 | HDAC6 (UniProt Q9UBN7) | -0.019 | -0.057 | -0.007 | 0.066 | 0.045 | 0.079 | -0.091 | 0.062 | 0.015 | -0.027 | -0.18 | -0.086 | 0.126 | -0.026 | -0.107 | -0.084 | 0.055 | -0.005 | -0.009 | 0.086
3 | FKBP7 (UniProt Q9Y680) | 0.052 | 0.094 | 0.003 | 0.114 | -0.043 | 0.114 | -0.054 | 0.005 | -0.023 | 0.044 | 0 | -0.04 | 0.055 | -0.058 | 0.064 | 0 | 0.071 | 0.012 | 0.027 | 0.031
4 | FBXO6 (UniProt Q9NRD1) | 0.035 | 0.475 (active) | 0.052 | -0.082 | 0.04 | 0.088 | 0.036 | 0.036 | -0.049 | 0.39 (active) | 0.442 (active) | 0.015 | -0.118 | -0.004 | -0.202 | 0.044 | 0.047 | -0.021 | -0.021 | -0.038
5 | GNL1 (UniProt P36915) | 0.051 | -0.014 | 0.162 | -0.011 | 0.013 | 0.028 | -0.014 | 0.052 | -0.019 | 0.087 | -0.02 | 0.019 | -0.024 | 0.05 | -0.084 | 0.054 | 0.047 | -0.03 | -0.152 | 0.009
6 | GTF3C4 (UniProt Q9UKN8) | -0.011 | 0.078 | 0.04 | -0.015 | 0.035 | -0.05 | 0.059 | -0.063 | -0.019 | 0.06 | -0.065 | 0.019 | -0.034 | -0.069 | -0.024 | 0.036 | -0.017 | -0.007 | 0.014 | 0.01
7 | HDAC1 (UniProt Q13547) | 0.011 | 0.084 | 0.001 | 0.115 | 0.045 | -0.02 | -0.033 | 0.06 | -0.018 | 0.038 | 0.306 | -0.046 | -0.023 | -0.021 | -0.091 | -0.055 | -0.002 | -0.009 | -0.078 | -0.025
8 | FUCA1 (UniProt P04066) | 0.019 | -0.079 | 0.031 | -0.049 | 0.007 | 0 | -0.007 | -0.044 | 0.021 | -0.007 | -1.16 (active) | -0.001 | -0.011 | -0.01 | -0.009 | -0.014 | -0.054 | 0.011 | -0.001 | -0.008
9 | GNG5 (UniProt P63218) | 0.014 | 0.094 | 0.207 | -0.13 | 0.134 | 0.055 | 0.063 | -0.071 | 0.008 | 0.216 | 0.013 | -0.048 | 0.12 | 0.023 | 0.06 | -0.051 | 0.027 | 0.169 | 0.027 | 0.039
10 | FNTB (UniProt P49356) | 0.104 | 0.054 | -0.035 | -0.137 | 0.085 | 0.169 | -0.012 | -0.043 | -0.012 | 0.109 | 0.028 | 0.015 | 0.028 | 0.177 | 0.22 | -0.056 | 0.196 | 0.251 | 0.757 (active) | -0.103
11 | GEMIN5 (UniProt Q8TEQ6) | -0.004 | -0.047 | 0.038 | 0.02 | -0.006 | -0.082 | 0.016 | 0.055 | -0.001 | -0.088 | 0.015 | 0.065 | -0.046 | -0.315 (active) | -0.099 | -0.127 | 0.006 | -0.021 | -0.049 | 0.043
12 | HIP1R (UniProt O75146) | 0.016 | -0.1 | 0.058 | 0.026 | -0.045 | -0.069 | -0.008 | 0.029 | 0.007 | -0.097 | -0.021 | 0.043 | -0.11 | 0.016 | -0.144 | -0.019 | 0.022 | -0.013 | -0.075 | 0.036
13 | GNS (UniProt P15586) | 0.001 | -0.115 | 0.046 | -0.032 | 0.016 | 0.061 | 0.014 | -0.028 | 0.016 | -0.021 | -0.156 | -0.002 | 0.003 | 0.037 | 0.006 | -0.033 | 0.008 | -0.028 | 0.02 | -0.004
14 | HNRNPH1 (UniProt P31943) | 0.027 | -0.171 | -0.012 | 0.02 | -0.026 | -0.017 | -0.01 | 0.126 | -0.012 | -0.068 | 0.004 | 0.037 | -0.141 | -0.236 | -0.083 | -0.116 | 0.022 | 0.055 | -0.124 | -0.044
15 | HDAC2 (UniProt Q92769) | -0.01 | 0.08 | -0.02 | -0.046 | 0.022 | 0.003 | -0.002 | -0.029 | 0.011 | 0.072 | 0.137 | -0.046 | -0.01 | 0.009 | 0.007 | -0.002 | -0.01 | -0.001 | 0.027 | 0.015
